Targets with a hit are over-represented here; the source holds about 7,900 in all. About 0.6% of all pairs of compound and target were hits. Values without a mark were called inactive.
Assays:
Assay in all cases: log2 fold change, soluble protein after heating vs DMSO (PISA); higher = thermal stabilisation; K562 cells, 10 uM, 30 min; active = over 0.2 and 3.5 SD of the protein, either way, in both replicates (recomputed)
[1] = compound: CN1CCN(CCOc2cc(OC3CCOCC3)c3c(Nc4c(Cl)ccc5c4OCO5)ncnc3c2)CC1 [saracatinib]
Procedure, shortened: (§1)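 K562 cells at 2×10^6 cells/mL were treated with 10 μM compound for 30 min. Aliquots were heated for 3 min across 48°C-58°C, pooled, and extracted in PBS with 0.5% NP-40 at 4°C; soluble protein was the supernatant after 21,000xg for 90 min. Soluble protein was quantified by TMTpro 16plex LC-MS/MS with channel sums equalised, and reported as log2 fold change in thermal stability against DMSO controls, with values from duplicates.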

[2] = compound: CN1CCN(c2nc(C3=C(c4c[nH]c5ccccc45)C(=O)NC3=O)c3ccccc3n2)CC1 [sotrastaurin]
Procedure, shortened: as §1

[3] = compound: CN1CC[C@H](c2c(O)cc(O)c3c(=O)cc(-c4ccccc4Cl)oc23)[C@H](O)C1 [alvocidib]
Procedure, shortened: as §1

[4] = compound: CN1CCc2c(c3ccccc3n2Cc2ccc(C(=O)NO)cc2)C1 [Tubastatin A]
Procedure, shortened: as §1

[5] = compound: CNC(=O)C1=CC=CC=C1NC2=NC(=NC=C2Cl)NC3=C(C=C(C=C3)N4CCOCC4)OC
Procedure, shortened: as §1

[6] = compound: CNC(=O)c1ccc(Nc2ncc(C(F)(F)F)c(NCc3nccnc3N(C)S(C)(=O)=O)n2)cc1 [defactinib]
Procedure, shortened: as §1

[7] = compound: CNCc1ccc(-c2[nH]c3cc(F)cc4c3c2CCNC4=O)cc1 [rucaparib]
Procedure, shortened: as §1

[8] = compound: CNc1nc(-c2ccc3c(N)n[nH]c3c2)cc(N2C[C@@H](C(=O)NC3CCCCC3)CC[C@H]2C)n1
Procedure, shortened: as §1

[9] = compound: COC(=O)N[C@@H](C)CNc1nccc(-c2cn(C(C)C)nc2-c2cc(Cl)cc(NS(C)(=O)=O)c2F)n1 [encorafenib]
Procedure, shortened: as §1

[10] = compound: COC(=O)[C@H](CCSC)NC(=O)C1=C(C=C(C=C1)NC[C@H](CS)N)C2=CC=CC=C2
Procedure, shortened: as §1

TSFM (UniProt P43897)
log2 fold change [1]: 0.057
log2 fold change [2]: -0.157
log2 fold change [3]: -0.132
log2 fold change [4]: 0.063
log2 fold change [5]: 0.021
log2 fold change [6]: -0.166
log2 fold change [7]: -0.001
log2 fold change [8]: -0.073
log2 fold change [9]: 0.167
log2 fold change [10]: -0.082

UBE2S (UniProt Q16763)
log2 fold change [1]: -0.001
log2 fold change [2]: -0.023
log2 fold change [3]: -0.078
log2 fold change [4]: 0.2
log2 fold change [5]: -0.016
log2 fold change [6]: -0.082
log2 fold change [7]: -0.051
log2 fold change [8]: -0.041
log2 fold change [9]: 0.022
log2 fold change [10]: -0.007

WBP4 (UniProt O75554)
log2 fold change [1]: 0.113
log2 fold change [2]: 0.012
log2 fold change [3]: -0.032
log2 fold change [4]: -0.02
log2 fold change [5]: -0.015
log2 fold change [6]: 0.012
log2 fold change [7]: -0.031
log2 fold change [8]: -0.019
log2 fold change [9]: -0.046
log2 fold change [10]: 0.045

VPS33A (UniProt Q96AX1)
log2 fold change [1]: -0.036
log2 fold change [2]: -0.174
log2 fold change [3]: -0.071
log2 fold change [4]: 0.033
log2 fold change [5]: -0.043
log2 fold change [6]: -0.06
log2 fold change [7]: 0.045
log2 fold change [8]: -0.013
log2 fold change [9]: -0.003
log2 fold change [10]: -0.025

WDR61 (UniProt Q9GZS3)
log2 fold change [1]: -0.011
log2 fold change [2]: 0.064
log2 fold change [3]: -0.051
log2 fold change [4]: -0.011
log2 fold change [5]: -0.005
log2 fold change [6]: -0.012
log2 fold change [7]: -0.012
log2 fold change [8]: -0.007
log2 fold change [9]: -0.028
log2 fold change [10]: 0.031

TMEM164 (UniProt Q5U3C3)
Chain of UniProt Q5U3C3 (Q5U3C3 whole entry, looked up): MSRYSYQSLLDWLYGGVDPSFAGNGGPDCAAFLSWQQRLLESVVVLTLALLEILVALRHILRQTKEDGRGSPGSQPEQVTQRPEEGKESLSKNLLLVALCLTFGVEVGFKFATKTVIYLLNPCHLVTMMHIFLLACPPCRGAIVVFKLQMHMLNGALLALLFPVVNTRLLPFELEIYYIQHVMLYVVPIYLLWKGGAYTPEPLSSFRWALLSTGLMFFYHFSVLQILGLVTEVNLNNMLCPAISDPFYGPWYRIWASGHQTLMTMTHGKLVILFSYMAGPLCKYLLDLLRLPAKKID
log2 fold change [1]: -0.13
log2 fold change [2]: 0.197
log2 fold change [3]: 0.025
log2 fold change [4]: 0.012
log2 fold change [5]: 0.033
log2 fold change [6]: 0.06
log2 fold change [7]: -0.233
log2 fold change [8]: 0.061
log2 fold change [9]: 0.211
log2 fold change [10]: -0.003

TMEM63B (UniProt Q5T3F8)
log2 fold change [1]: -0.084
log2 fold change [2]: -0.055
log2 fold change [3]: 0.021
log2 fold change [4]: -0.015
log2 fold change [5]: 0.019
log2 fold change [6]: 0.015
log2 fold change [7]: -0.004
log2 fold change [8]: -0.068
log2 fold change [9]: 0.023
log2 fold change [10]: 0

TUBA4A (UniProt P68366)
Chain of UniProt P68366 (P68366 whole entry, looked up): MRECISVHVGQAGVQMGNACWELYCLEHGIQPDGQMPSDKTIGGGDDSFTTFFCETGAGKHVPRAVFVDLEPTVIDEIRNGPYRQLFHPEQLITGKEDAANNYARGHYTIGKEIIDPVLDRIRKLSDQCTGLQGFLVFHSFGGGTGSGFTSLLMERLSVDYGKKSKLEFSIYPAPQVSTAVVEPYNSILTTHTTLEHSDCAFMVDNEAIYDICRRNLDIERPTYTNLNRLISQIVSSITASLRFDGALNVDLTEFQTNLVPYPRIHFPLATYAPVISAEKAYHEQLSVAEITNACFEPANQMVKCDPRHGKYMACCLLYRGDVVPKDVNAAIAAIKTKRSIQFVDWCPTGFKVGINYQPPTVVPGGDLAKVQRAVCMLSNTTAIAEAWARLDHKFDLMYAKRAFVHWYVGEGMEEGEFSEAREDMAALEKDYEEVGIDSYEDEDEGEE
log2 fold change [1]: 0.045
log2 fold change [2]: -0.012
log2 fold change [3]: -0.048
log2 fold change [4]: -0.051
log2 fold change [5]: -0.039
log2 fold change [6]: -0.024
log2 fold change [7]: -0.046
log2 fold change [8]: 0.038
log2 fold change [9]: -0.012
log2 fold change [10]: 0.013

XRCC6 (UniProt P12956)
log2 fold change [1]: -0.013
log2 fold change [2]: -0.114
log2 fold change [3]: -0.187
log2 fold change [4]: 0.099
log2 fold change [5]: -0.047
log2 fold change [6]: -0.264 (active)
log2 fold change [7]: -0.007
log2 fold change [8]: -0.015
log2 fold change [9]: 0.048
log2 fold change [10]: -0.041

UBAP2L isoform 1 (UniProt Q14157)
log2 fold change [1]: -0.001
log2 fold change [2]: 0.063
log2 fold change [3]: -0.092
log2 fold change [4]: -0.016
log2 fold change [5]: 0.038
log2 fold change [6]: -0.02
log2 fold change [7]: -0.017
log2 fold change [8]: -0.073
log2 fold change [9]: -0.014
log2 fold change [10]: -0.015

WASH2P (UniProt Q6VEQ5)
log2 fold change [1]: 0.009
log2 fold change [2]: -0.08
log2 fold change [3]: -0.018
log2 fold change [4]: -0.059
log2 fold change [5]: 0.02
log2 fold change [6]: -0.004
log2 fold change [7]: -0.011
log2 fold change [8]: -0.037
log2 fold change [9]: 0.004
log2 fold change [10]: 0.007

TRAPPC3 (UniProt O43617)
Chain of UniProt O43617 (O43617 whole entry, looked up): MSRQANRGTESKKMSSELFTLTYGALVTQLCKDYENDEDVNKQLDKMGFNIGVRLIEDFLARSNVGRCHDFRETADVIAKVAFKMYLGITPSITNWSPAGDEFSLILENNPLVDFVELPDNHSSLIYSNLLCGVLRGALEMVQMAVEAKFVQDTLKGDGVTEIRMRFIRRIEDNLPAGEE
log2 fold change [1]: 0.063
log2 fold change [2]: 0.001
log2 fold change [3]: -0.071
log2 fold change [4]: -0.026
log2 fold change [5]: 0
log2 fold change [6]: -0.072
log2 fold change [7]: -0.056
log2 fold change [8]: -0.014
log2 fold change [9]: 0.015
log2 fold change [10]: 0.013

TNPO3 (UniProt Q9Y5L0)
Chain of UniProt Q9Y5L0 (Q9Y5L0 whole entry, looked up): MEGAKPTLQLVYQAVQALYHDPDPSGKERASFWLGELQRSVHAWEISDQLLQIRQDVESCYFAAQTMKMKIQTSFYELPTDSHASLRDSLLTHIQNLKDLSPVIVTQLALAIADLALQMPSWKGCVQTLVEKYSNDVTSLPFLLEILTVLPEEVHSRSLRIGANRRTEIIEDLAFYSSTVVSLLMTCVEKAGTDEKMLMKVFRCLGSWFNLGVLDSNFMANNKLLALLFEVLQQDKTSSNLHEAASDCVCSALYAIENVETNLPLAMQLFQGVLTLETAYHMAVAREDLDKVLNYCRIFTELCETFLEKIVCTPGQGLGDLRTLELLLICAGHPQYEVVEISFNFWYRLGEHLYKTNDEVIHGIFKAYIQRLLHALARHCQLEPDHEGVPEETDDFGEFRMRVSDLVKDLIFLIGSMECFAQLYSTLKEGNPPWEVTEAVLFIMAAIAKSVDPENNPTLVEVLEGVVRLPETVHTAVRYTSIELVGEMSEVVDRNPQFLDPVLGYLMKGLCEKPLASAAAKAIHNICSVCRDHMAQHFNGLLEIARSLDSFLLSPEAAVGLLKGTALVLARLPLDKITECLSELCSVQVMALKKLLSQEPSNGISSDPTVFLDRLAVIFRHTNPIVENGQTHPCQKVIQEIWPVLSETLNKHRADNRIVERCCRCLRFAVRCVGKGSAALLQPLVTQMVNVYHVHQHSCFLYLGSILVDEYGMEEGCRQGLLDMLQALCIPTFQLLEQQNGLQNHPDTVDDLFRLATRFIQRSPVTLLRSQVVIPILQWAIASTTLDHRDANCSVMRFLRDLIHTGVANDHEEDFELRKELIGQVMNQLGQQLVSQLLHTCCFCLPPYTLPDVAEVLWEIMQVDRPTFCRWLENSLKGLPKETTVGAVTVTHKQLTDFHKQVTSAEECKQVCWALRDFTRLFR
log2 fold change [1]: 0.034
log2 fold change [2]: -0.075
log2 fold change [3]: -0.114
log2 fold change [4]: -0.03
log2 fold change [5]: -0.011
log2 fold change [6]: -0.067
log2 fold change [7]: 0
log2 fold change [8]: -0.013
log2 fold change [9]: 0.032
log2 fold change [10]: -0.003

UNC119B (UniProt A6NIH7)
Chain of UniProt A6NIH7 (A6NIH7 whole entry, looked up): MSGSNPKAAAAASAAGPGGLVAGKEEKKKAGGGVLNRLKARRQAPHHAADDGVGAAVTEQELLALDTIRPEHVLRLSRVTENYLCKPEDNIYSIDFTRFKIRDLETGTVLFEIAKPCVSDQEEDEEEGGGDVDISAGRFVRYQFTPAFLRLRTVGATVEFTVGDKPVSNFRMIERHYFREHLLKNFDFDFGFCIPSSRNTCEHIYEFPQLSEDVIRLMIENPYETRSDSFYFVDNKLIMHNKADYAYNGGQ
log2 fold change [1]: -0.076
log2 fold change [2]: 0.013
log2 fold change [3]: -0.206
log2 fold change [4]: 0.124
log2 fold change [5]: -0.031
log2 fold change [6]: -0.064
log2 fold change [7]: 0.133
log2 fold change [8]: 0.316
log2 fold change [9]: 0.026
log2 fold change [10]: -0.048

XPO5 (UniProt Q9HAV4)
Chain of UniProt Q9HAV4 (Q9HAV4 whole entry, looked up): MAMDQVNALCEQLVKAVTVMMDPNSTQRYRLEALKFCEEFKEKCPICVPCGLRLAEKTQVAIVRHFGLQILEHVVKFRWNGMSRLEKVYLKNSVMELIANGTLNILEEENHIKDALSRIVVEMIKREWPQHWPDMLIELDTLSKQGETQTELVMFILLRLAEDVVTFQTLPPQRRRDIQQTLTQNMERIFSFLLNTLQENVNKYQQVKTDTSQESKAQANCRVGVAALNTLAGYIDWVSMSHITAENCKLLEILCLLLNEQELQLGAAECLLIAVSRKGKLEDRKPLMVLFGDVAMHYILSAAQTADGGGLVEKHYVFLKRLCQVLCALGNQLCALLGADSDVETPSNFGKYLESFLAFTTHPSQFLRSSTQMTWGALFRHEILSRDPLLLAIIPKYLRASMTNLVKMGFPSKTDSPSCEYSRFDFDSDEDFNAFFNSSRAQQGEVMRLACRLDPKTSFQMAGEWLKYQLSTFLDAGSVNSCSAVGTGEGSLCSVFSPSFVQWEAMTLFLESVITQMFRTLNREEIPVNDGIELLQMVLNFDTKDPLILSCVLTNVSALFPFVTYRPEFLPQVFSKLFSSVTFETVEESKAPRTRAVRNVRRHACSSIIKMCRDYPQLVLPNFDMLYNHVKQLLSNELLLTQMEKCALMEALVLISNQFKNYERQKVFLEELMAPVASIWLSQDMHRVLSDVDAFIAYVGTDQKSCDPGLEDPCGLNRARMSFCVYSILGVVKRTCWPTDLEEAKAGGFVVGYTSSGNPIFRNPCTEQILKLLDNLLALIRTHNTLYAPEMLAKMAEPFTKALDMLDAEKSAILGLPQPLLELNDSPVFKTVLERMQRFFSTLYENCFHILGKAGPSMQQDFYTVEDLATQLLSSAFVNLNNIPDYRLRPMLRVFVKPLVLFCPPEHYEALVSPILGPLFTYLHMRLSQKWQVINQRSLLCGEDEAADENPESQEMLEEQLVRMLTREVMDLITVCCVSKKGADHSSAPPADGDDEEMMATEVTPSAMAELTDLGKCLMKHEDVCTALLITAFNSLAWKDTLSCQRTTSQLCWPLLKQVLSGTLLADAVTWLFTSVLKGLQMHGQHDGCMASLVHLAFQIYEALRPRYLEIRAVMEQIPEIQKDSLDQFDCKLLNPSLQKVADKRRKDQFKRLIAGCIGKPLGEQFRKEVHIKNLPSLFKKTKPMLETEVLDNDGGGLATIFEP
log2 fold change [1]: 0
log2 fold change [2]: -0.087
log2 fold change [3]: -0.102
log2 fold change [4]: -0.03
log2 fold change [5]: 0.008
log2 fold change [6]: -0.142
log2 fold change [7]: -0.028
log2 fold change [8]: 0.026
log2 fold change [9]: 0.054
log2 fold change [10]: -0.004

VDAC1 (UniProt P21796)
Chain of UniProt P21796 (P21796 whole entry, looked up): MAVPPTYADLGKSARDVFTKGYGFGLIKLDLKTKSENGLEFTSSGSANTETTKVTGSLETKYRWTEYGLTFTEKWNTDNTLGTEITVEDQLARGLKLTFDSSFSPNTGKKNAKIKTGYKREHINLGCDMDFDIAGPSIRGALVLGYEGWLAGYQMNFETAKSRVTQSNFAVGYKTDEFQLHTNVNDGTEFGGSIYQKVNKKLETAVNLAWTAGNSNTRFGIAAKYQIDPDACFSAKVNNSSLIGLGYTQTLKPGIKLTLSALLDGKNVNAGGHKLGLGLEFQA
log2 fold change [1]: 0.074
log2 fold change [2]: 0.035
log2 fold change [3]: 0.016
log2 fold change [4]: -0.014
log2 fold change [5]: 0.011
log2 fold change [6]: 0.005
log2 fold change [7]: -0.022
log2 fold change [8]: -0.026
log2 fold change [9]: -0.03
log2 fold change [10]: 0.014

WNK1 isoform 7 (UniProt Q9H4A3)
log2 fold change [1]: 0.022
log2 fold change [2]: 0.003
log2 fold change [3]: -0.007
log2 fold change [4]: -0.005
log2 fold change [5]: -0.047
log2 fold change [6]: 0.003
log2 fold change [7]: 0.013
log2 fold change [8]: -0.035
log2 fold change [9]: 0.012
log2 fold change [10]: 0.006

TRMT10C (UniProt Q7L0Y3)
Chain of UniProt Q7L0Y3 (Q7L0Y3 whole entry, looked up): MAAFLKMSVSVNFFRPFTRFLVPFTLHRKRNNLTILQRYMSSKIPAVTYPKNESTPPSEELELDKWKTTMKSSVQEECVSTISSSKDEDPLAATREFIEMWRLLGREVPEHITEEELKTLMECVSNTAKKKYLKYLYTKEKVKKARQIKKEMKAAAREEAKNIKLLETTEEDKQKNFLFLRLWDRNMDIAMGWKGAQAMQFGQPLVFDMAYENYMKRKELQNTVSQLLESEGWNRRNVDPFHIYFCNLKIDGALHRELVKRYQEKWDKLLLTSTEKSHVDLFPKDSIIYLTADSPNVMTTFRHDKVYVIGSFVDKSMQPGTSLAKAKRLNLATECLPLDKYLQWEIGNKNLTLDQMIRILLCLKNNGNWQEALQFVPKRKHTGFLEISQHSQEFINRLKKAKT
log2 fold change [1]: -0.129
log2 fold change [2]: -0.013
log2 fold change [3]: -0.126
log2 fold change [4]: -0.064
log2 fold change [5]: -0.024
log2 fold change [6]: -0.055
log2 fold change [7]: -0.011
log2 fold change [8]: 0.042
log2 fold change [9]: 0.041
log2 fold change [10]: -0.056

TMEM223 (UniProt A0PJW6)
log2 fold change [1]: 0.114
log2 fold change [2]: 0.048
log2 fold change [3]: -0.025
log2 fold change [4]: -0.059
log2 fold change [5]: 0.045
log2 fold change [6]: 0.015
log2 fold change [7]: -0.03
log2 fold change [8]: -0.02
log2 fold change [9]: -0.047
log2 fold change [10]: 0.022

TMEM87B (UniProt Q96K49)
log2 fold change [1]: -0.072
log2 fold change [2]: 0.013
log2 fold change [3]: -0.046
log2 fold change [4]: -0.099
log2 fold change [5]: -0.019
log2 fold change [6]: 0.044
log2 fold change [7]: -0.016
log2 fold change [8]: -0.123
log2 fold change [9]: 0.03
log2 fold change [10]: 0.149

VTA1 (UniProt Q9NP79)
Chain of UniProt Q9NP79 (Q9NP79 whole entry, looked up): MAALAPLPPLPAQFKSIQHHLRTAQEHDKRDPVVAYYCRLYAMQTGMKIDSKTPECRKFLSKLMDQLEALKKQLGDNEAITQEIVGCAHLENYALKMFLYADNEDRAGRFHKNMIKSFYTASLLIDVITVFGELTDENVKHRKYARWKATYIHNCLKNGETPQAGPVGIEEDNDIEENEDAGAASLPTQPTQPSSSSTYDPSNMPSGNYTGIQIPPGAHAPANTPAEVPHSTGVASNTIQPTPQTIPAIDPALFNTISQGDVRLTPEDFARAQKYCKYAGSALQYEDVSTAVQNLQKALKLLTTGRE
log2 fold change [1]: 0.028
log2 fold change [2]: -0.022
log2 fold change [3]: -0.081
log2 fold change [4]: -0.046
log2 fold change [5]: 0.045
log2 fold change [6]: -0.029
log2 fold change [7]: 0.011
log2 fold change [8]: -0.011
log2 fold change [9]: 0.023
log2 fold change [10]: -0.033

USP3 (UniProt Q9Y6I4)
Chain of UniProt Q9Y6I4 (Q9Y6I4 whole entry, looked up): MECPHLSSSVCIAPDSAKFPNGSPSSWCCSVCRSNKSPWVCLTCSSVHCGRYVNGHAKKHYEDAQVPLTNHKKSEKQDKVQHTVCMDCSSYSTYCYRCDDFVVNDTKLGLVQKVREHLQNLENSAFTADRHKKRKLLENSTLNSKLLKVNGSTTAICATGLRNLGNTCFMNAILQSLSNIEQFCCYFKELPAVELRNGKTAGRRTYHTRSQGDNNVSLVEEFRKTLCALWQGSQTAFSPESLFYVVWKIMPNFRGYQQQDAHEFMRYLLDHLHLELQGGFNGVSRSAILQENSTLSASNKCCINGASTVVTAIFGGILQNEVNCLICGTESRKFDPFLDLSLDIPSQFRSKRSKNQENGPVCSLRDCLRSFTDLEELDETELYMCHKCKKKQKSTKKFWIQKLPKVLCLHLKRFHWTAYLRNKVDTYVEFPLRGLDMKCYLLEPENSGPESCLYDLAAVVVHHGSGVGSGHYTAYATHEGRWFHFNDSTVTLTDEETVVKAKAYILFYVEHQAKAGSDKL
log2 fold change [1]: 0.16
log2 fold change [2]: 0.074
log2 fold change [3]: -0.288
log2 fold change [4]: -0.181
log2 fold change [5]: -0.118
log2 fold change [6]: -0.205
log2 fold change [7]: 0.042
log2 fold change [8]: 0.155
log2 fold change [9]: -0.008
log2 fold change [10]: -0.092

TOMM20 (UniProt Q15388)
Chain of UniProt Q15388 (Q15388 whole entry, looked up): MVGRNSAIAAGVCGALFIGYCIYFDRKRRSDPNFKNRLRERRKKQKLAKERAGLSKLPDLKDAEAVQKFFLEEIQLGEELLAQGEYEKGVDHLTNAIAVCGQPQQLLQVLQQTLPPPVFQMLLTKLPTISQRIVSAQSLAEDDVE
log2 fold change [1]: 0.012
log2 fold change [2]: -0.005
log2 fold change [3]: -0.001
log2 fold change [4]: -0.031
log2 fold change [5]: -0.028
log2 fold change [6]: -0.011
log2 fold change [7]: -0.009
log2 fold change [8]: -0.034
log2 fold change [9]: -0.131
log2 fold change [10]: 0.033

WDR7 (UniProt Q9Y4E6)
log2 fold change [1]: 0.024
log2 fold change [2]: 0.041
log2 fold change [3]: 0.04
log2 fold change [4]: -0.047
log2 fold change [5]: -0.114
log2 fold change [6]: -0.3
log2 fold change [7]: 0.128
log2 fold change [8]: -0.015
log2 fold change [9]: -0.174
log2 fold change [10]: -0.373

XPO1 (UniProt O14980)
log2 fold change [1]: 0.003
log2 fold change [2]: -0.088
log2 fold change [3]: -0.096
log2 fold change [4]: 0.001
log2 fold change [5]: -0.028
log2 fold change [6]: -0.093
log2 fold change [7]: -0.012
log2 fold change [8]: 0.02
log2 fold change [9]: 0.094
log2 fold change [10]: -0.041

XRCC5 (UniProt P13010)
log2 fold change [1]: -0.057
log2 fold change [2]: -0.332
log2 fold change [3]: -0.214
log2 fold change [4]: 0.173
log2 fold change [5]: -0.032
log2 fold change [6]: -0.37
log2 fold change [7]: 0.07
log2 fold change [8]: 0.048
log2 fold change [9]: 0.21
log2 fold change [10]: -0.067

TXNL1 (UniProt O43396)
log2 fold change [1]: -0.008
log2 fold change [2]: -0.068
log2 fold change [3]: -0.1
log2 fold change [4]: 0.215
log2 fold change [5]: 0.034
log2 fold change [6]: -0.085
log2 fold change [7]: 0.019
log2 fold change [8]: 0.024
log2 fold change [9]: 0.062
log2 fold change [10]: -0.045

UFL1 (UniProt O94874)
log2 fold change [1]: -0.033
log2 fold change [2]: -0.035
log2 fold change [3]: 0.027
log2 fold change [4]: 0.076
log2 fold change [5]: 0.018
log2 fold change [6]: -0.045
log2 fold change [7]: 0.1
log2 fold change [8]: 0
log2 fold change [9]: 0.121
log2 fold change [10]: -0.119

XPNPEP1 isoform 3 (UniProt Q9NQW7)
log2 fold change [1]: 0.002
log2 fold change [2]: -0.005
log2 fold change [3]: -0.076
log2 fold change [4]: -0.125
log2 fold change [5]: -0.027
log2 fold change [6]: -0.07
log2 fold change [7]: -0.033
log2 fold change [8]: -0.012
log2 fold change [9]: -0.008
log2 fold change [10]: 0.352 (active)

TMEM189-UBE2V1 (UniProt I3L0A0)
log2 fold change [1]: 0.041
log2 fold change [2]: 0.157
log2 fold change [3]: 0.016
log2 fold change [4]: -0.007
log2 fold change [5]: -0.004
log2 fold change [6]: -0.014
log2 fold change [7]: -0.059
log2 fold change [8]: -0.038
log2 fold change [9]: 0
log2 fold change [10]: 0.018

— the supplement of paper PMC10849652
